The structures appear in SMILES notation. Out of some 290,000 compounds screened, about 570 (0.2%) were called active. Inconclusive results (about 1%) are left out. Rule as the data show it: active = inhibition mostly above about 51% (no sharp cut-off); inconclusive = no clear call, values can overlap the other calls; inactive = mostly below about 53%. The entries come from a sample that favours actives as a whole.

The test concerns the target Voltage-dependent N-type calcium channel subunit alpha-1B (Homo sapiens) (UniProt Q00975). Kind of test: disruptors of CaV2.2 binding to Mint1 – biochemical, HTRF (AID 2073). Conditions: HTRF protein-protein interaction, Mint1-CaV2.2, at 20 µM, stronger effect = higher value. On the technique in general: TR-FRET usually uses a lanthanide donor and a delayed reading to cut background.

Voltage-dependent N-type calcium channel subunit alpha-1B (Homo sapiens), sequence (Q00975 whole entry, looked up): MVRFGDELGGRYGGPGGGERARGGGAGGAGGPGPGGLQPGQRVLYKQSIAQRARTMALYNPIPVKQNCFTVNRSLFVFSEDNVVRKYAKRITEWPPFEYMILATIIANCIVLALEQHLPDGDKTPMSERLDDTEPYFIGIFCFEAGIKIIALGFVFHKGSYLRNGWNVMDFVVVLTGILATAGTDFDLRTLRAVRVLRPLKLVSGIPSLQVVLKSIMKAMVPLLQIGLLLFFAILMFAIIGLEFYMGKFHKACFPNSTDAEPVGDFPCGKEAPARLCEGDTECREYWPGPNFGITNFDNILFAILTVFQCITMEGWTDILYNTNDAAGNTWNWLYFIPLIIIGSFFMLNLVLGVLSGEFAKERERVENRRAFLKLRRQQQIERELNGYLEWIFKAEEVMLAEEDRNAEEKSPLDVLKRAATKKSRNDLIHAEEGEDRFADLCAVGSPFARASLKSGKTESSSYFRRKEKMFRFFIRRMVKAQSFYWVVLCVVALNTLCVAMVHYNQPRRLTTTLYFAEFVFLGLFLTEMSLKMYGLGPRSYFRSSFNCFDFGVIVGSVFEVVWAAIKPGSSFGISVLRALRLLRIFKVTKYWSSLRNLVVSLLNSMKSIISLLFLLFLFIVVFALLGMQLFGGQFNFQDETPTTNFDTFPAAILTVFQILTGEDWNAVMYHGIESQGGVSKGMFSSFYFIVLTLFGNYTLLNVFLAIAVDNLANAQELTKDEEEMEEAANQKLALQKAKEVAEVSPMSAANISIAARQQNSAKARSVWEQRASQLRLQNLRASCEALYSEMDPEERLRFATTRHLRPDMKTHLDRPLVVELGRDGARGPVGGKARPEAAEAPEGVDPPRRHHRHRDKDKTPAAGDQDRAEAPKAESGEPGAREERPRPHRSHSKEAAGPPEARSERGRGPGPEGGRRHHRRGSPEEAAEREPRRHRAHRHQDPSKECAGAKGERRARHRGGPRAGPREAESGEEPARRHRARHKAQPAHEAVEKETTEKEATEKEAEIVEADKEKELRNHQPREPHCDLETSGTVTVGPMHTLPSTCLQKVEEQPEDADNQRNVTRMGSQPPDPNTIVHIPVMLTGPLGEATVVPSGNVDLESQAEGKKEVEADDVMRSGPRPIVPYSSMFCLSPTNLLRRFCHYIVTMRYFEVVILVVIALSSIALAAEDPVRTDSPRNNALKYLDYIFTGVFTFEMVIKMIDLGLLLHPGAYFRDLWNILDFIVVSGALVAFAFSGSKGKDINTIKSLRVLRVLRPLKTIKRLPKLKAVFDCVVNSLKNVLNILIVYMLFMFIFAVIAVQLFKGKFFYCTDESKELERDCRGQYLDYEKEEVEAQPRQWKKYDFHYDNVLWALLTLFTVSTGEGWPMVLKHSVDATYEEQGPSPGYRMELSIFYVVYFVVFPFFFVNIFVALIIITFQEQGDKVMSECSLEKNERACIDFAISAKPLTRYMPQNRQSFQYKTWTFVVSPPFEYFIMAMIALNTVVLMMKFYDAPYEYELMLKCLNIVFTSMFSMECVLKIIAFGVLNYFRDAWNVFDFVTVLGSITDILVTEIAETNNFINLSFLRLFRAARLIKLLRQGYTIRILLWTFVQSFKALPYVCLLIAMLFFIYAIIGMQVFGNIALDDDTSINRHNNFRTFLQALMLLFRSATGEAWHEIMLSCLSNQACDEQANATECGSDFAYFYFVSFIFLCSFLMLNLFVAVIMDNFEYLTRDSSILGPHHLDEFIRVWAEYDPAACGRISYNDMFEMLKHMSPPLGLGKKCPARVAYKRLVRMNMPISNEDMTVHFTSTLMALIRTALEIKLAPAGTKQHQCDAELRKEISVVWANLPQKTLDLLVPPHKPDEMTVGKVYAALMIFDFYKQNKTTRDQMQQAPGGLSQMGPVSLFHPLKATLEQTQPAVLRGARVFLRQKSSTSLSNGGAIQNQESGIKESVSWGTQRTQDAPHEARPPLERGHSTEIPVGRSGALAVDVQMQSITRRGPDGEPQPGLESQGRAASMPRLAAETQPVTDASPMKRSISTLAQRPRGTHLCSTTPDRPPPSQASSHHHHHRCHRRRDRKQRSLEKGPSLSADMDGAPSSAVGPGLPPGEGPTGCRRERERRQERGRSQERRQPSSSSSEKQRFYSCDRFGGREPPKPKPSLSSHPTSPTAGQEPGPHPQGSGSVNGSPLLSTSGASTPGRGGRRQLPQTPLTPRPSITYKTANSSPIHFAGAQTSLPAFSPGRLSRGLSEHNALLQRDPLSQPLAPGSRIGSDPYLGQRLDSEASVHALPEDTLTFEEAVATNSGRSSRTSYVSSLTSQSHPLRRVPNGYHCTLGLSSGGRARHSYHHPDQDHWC

By inhibition is commonly meant the drop in the measured response relative to a control, in per cent. `Cc1cc(C)c2nc(-c3cccnc3)cc(C(=O)Nc3ccc(S(=O)(=O)Nc4onc(C)c4C)cc3)c2c1`: the inhibition was 31.4% (inactive). Turning to `COc1ccc2nc(-c3ccccc3)[nH]c2c1`, the inhibition was 11.7% (inactive). In the case of `CCCn1cnc2cc(NC(=O)c3ccco3)ccc21`, the inhibition is 10.4% (inactive). For `O=C1N/C(=C/c2ccc(N3CCOCC3)o2)C(=O)N1c1cccc(Cl)c1`, the inhibition was 58.7% (active). `Cc1cc(C)c2nc(NC(=O)c3cccc(S(=O)(=O)N4CCc5ccccc54)c3)sc2c1`: the inhibition is 6.3% (inactive). As to `O=C(Nn1cnnc1)c1csc2ccccc12`, the inhibition was -11.1% (inactive). The same measure, in the same setting: the value for `COc1ccc(-c2csc(NC(=O)CN3C(=O)CCC3=O)n2)c(OC)c1` was 6.5% (inactive). Consider `O=C(NC1CC1)c1cc(-c2ccco2)nc2ccccc12`, for which the inhibition is 38.6% (inactive). Consider `Cc1[nH]cnc1C(=O)N/N=C/c1ccc([N+](=O)[O-])s1`, for which the inhibition is -7.6% (inactive). Regarding `CC1(C)Cc2c(c(N3CCCC3)nc3sc4c(N5CCN(CCO)CC5)ncnc4c23)CO1`, the inhibition is -8.9% (inactive). Consider `CCCCNC(=O)[C@H](CSCc1ccccc1)N1Cc2ccccc2C1=O`, for which the inhibition is 0.1% (inactive).

With `CC(C)c1csc(CN2CCC(CO)(Cc3cccc(F)c3)CC2)n1`, the inhibition is -1.1% (inactive).

`COc1ccc(Nc2nc(-c3c(C)nc4ncccn34)cs2)cc1`: the inhibition was 55.6% (active). Still for that read-out and setting: the figure for `CCc1ccc2nc(N(CCCN(C)C)C(=O)c3ccc(S(=O)(=O)N4CCCC4)cc3)sc2c1` is -0.7% (inactive); for `Cc1ccc(C(C)C)c(OCc2ccc(C(=O)N/N=C/c3ccc(O)c(O)c3)cc2)c1` it is 20.5% (inactive). As to `Cc1ccc(-n2ncc3c2CCCC3NC(=O)CCn2ccnc2C)cc1C` (stereo not drawn), the inhibition is -3.7% (inactive). Still for that read-out and setting: the figure for `NC(=O)c1sc(=S)n2c1[nH]c(=O)c1sccc12` is 51.8% (active). For the compound `Cc1ccc2c(Cl)cc(Cl)c(OCC(=O)NC(=O)NCc3ccco3)c2n1`, the inhibition is 17.4% (inactive). In the case of `COc1cccc2c(=O)c3cccc(N)c3[nH]c12`, the inhibition is 52.3% (active). Regarding `O=C1c2ccccc2C(=O)N1OCc1c(F)cccc1Cl`, the inhibition was 16.6% (inactive). Consider `COc1ccccc1NC(=O)C1=C(C)NC(=O)NC1c1ccccc1F` (stereo not drawn), for which the inhibition is 6.4% (inactive).

Take `C=CCN=C(NC#N)SCC(=O)NCc1ccccc1`: the inhibition is 2.2% (inactive). The same measure, in the same setting: the value for `CCOC(=O)C1=C(Cc2ccc(OC)cc2)C(=O)c2ccccc2C1=O` was 61.9% (active); that for `Cc1nc2c(c(=O)n1Cc1ccccc1Cl)c1nc3ccccc3nc1n2Cc1ccco1` was 38.1% (inactive); that for `CC1=C(C(=O)O)N2C(=O)C(NC(=O)c3ccn(C)n3)C2SC1` (stereo not drawn) was -8.1% (inactive). With `Cc1cc(=O)c2ccc(Cl)cc2[nH]1`, the inhibition was 0.7% (inactive).

On to `Cc1ncc(CO)c(/C=N/NC(=S)Nc2ccc(C(C)C)cc2)c1O`, for which the inhibition is 16.5% (inactive). Still for that read-out and setting: the value for `Cc1ccc(NC(=O)CCNS(=O)(=O)c2ccc3[nH]c(=O)oc3c2)c(C)c1` was -0.1% (inactive); that for `CCOC(=O)/C(C#N)=C1/C=Nc2ccccc2N1` was 14.4% (inactive). With `NC(=O)c1ccccc1NC(=O)CN1CCOCC1`, the inhibition is -0.5% (inactive). Take `COc1cc(/C=C/c2ccc3cccc(O)c3n2)ccc1O`: the inhibition was 21.1% (inactive).

Turning to `O=C(Nc1ccc(NC(=O)c2sc3ccccc3c2Cl)cc1)c1ccco1`, the inhibition was 60.5% (active). Regarding `O=S(=O)(Cc1ccccc1)N1CCN(c2ncccn2)CC1`, the inhibition was 7.7% (inactive).

As for `N/C(Cc1ccc(Cl)cc1Cl)=N\OC(=O)c1ccc(Br)o1`, the inhibition was 7.7% (inactive).

Take `COc1ccc2c(C(=O)CN3CCSCC3)c[nH]c2c1`: the inhibition was 25.2% (inactive). On to `Cc1nc2cc(F)ccc2n1C1CCN(S(=O)(=O)c2ccccc2)CC1`, for which the inhibition is 5.6% (inactive). As for `CN1CCN(c2c(F)cc3c(=O)c(C(=O)O)cn4c3c2SCC4)CC1`, the inhibition was 53.3% (active).

In the case of `CCc1ccc(Nc2n[n+](-c3ccccc3)c(-c3ccc(OC)c(Br)c3)s2)cc1`, the inhibition is 19.2% (inactive). Still for that read-out and setting: the value for `O=C1C(Cc2ccccc2)NC(=S)N1Cc1ccccc1` (stereo not drawn) was -4.6% (inactive). Consider `CCOC(=O)C1=C(Cc2ccc(Cl)cc2)C(=O)c2ccccc2C1=O`, for which the inhibition was 66.8% (inactive). Also, the inhibition (measured here: average of repeat tests) is 19.3%. Regarding `O=C(/C=C/c1ccc2c(c1)OCO2)Nc1nc(-c2ccc(F)cc2F)cs1`, the inhibition is 9.1% (inactive). On the same count and under the same terms, the figure for `CCCCn1ccnc1C` is -1.1% (inactive); for `COc1ccc(/C=C(/CC(=O)Nc2ccccc2)c2nc3ccccc3s2)cc1` it is 13% (inactive). On the same count and under the same terms, the figure for `COc1ccc(CCNC(=O)C(CC(C)C)NC(N)=O)cc1` (stereo not drawn) is 4.9% (inactive); for `Cc1ccc(/C=C(\CCC(=O)O)c2nc3ccccc3s2)cc1[N+](=O)[O-]` it is 7% (inactive); for `CCNc1ccc(Br)cc(C(=O)/C=C/c2ccc(Cl)cc2Cl)c1=O` it is 23.6% (inactive). `COc1ccccc1NC(=O)Cc1cccs1`: the inhibition is -5.5% (inactive). Regarding `CC(/C=N/NC(=O)c1cc(-c2ccncc2)nc2ccccc12)=C\c1ccco1`, the inhibition is 43.6% (inactive). Consider `CN1CCN(c2c(F)cc3c(=O)c(C(=O)O)cn4c3c2OCN4C)CC1`, for which the inhibition is 33.2% (inactive). Still for that read-out and setting: the value for `CC1CCN(C(=O)CCc2ccc(S(=O)(=O)NC(C)C)cc2)CC1` was 28.5% (inactive).

Consider `N=C1C(c2nc3ccccc3s2)=C(O)CN1NC(=O)c1ccccc1[N+](=O)[O-]`, for which the inhibition is 14.9% (inactive). As for `Nc1nonc1-n1nnc(C(=O)N/N=C/c2ccc(F)cc2)c1-c1cccs1`, the inhibition is 4.3% (inactive). With `CC(=O)c1sc2nc(CSc3nnnn3-c3ccccc3)[nH]c(=O)c2c1C`, the inhibition is 80.6% (active). With `O=C(c1cccs1)N1CCN=C1SCc1cccnc1`, the inhibition was -1.3% (inactive).

In the case of `CCOC(=O)N1CCN(C(=O)CSc2nc3c(cnn3-c3ccc(C)cc3)c(=O)[nH]2)CC1`, the inhibition is 7.8% (inactive). With `CCOC(=O)c1sc2nc3c(SCC(=O)O)cc(C(=O)c4cc(F)ccc4O)cn3c(=O)c2c1C`, the inhibition is 18.6% (inactive). Take `CCn1c(SCC(=O)NC2CCCCC2)nnc1C(C)NC(=O)c1ccccc1F` (stereo not drawn): the inhibition is 8.6% (inactive). With `Cc1ccccc1NC(=S)NCc1cccs1`, the inhibition was 5.6% (inactive). With `CCCc1[nH]c(=O)c(C#N)c2c1COC(C)(C)C2`, the inhibition is -5.3% (inactive). With `CC1=CCC2C(=O)N(c3ccc(C)cc3)C(=O)C2C1` (stereo not drawn), the inhibition is 6.6% (inactive). Turning to `Oc1ccccc1Cn1nnc2ccccc21`, the inhibition is 7.1% (inactive). On the same count and under the same terms, the value for `CN(C)c1ccc(O)c2c1CC1CC3[C@@H](N(C)C)C(=O)C(C(N)=O)=C(O)[C@]3(O)C(=O)C1=C2O` (stereo partly drawn) was 22.3% (inactive); that for `CCOc1ccc(/C=c2\sc3nc(-c4ccco4)nn3c2=O)cc1OCC` was 31.7% (inactive).

`Cc1cc(-c2csc(NC(=O)c3ccc(C#N)cc3)n2)c(C)n1Cc1ccco1`: the inhibition was 74% (active). For the compound `CCOC(=O)C1CCN(C(=O)Nc2ccc3nc(C)c(C)nc3c2)CC1`, the inhibition was 36% (inactive). On the same count and under the same terms, the figure for `COCCNC(=O)/C(C#N)=C/c1ccc(OCc2ccccc2)cc1` is -5.6% (inactive); for `Cc1c(NC(=O)CN2CCN(c3ccc([N+](=O)[O-])cc3)CC2)c(=O)n(-c2ccccc2)n1C` it is 1.5% (inactive). Consider `CN(C(=S)Nc1ccc(SC(F)F)cc1)c1ccc(O)cc1`, for which the inhibition was 56.1% (active). As for `CCc1nn2c(=O)cc(COc3ccc(/C=C4\C(=N)N5N=C(CC(C)C)SC5=NC4=O)cc3)nc2s1`, the inhibition was 24.6% (inactive).

Turning to `COc1ccc(OC)c(NC(=O)c2c(NC(=O)CCC(=O)O)sc3c2CCCCC3)c1`, the inhibition was 65.1% (active). `CC(=O)c1cccc(Nc2nc(-c3ccccc3)cs2)c1`: the inhibition was 0.5% (inactive). Regarding `O=C(Nc1cccc(Cl)c1)Nc1nnc(-c2ccncc2)s1`, the inhibition was 56.2% (active). Still for that read-out and setting: the value for `Cc1c(CCC(=O)O)c(=O)oc2cc(OCc3cccc(F)c3)ccc12` was 16.2% (inactive); that for `COc1cc2ccccc2nn1` was 22.3% (inactive). Same read-out and setting: the value for `Cc1ccc(NS(=O)(=O)c2ccc(OCC(=O)N3CCOCC3)cc2)cc1` was -10.3% (inactive); that for `N=C1C(c2nc(-c3ccc(Br)cc3)cs2)=C(O)CN1NC(=O)c1ccc([N+](=O)[O-])cc1` was 34.5% (inactive). Same read-out and setting: the value for `COC(=O)C1=C(C)NC(C)=C(C(=O)OC)C1c1cc2cc(C)ccc2[nH]c1=O` was 17.4% (inactive); that for `O=[N+]([O-])c1ccc(Nc2nc(NCCO)nc(N3CCCC3)n2)cc1` was 5.1% (inactive). Consider `CC(C)CCN(C)C1CCN(S(=O)(=O)c2cccc(C(F)(F)F)c2)CC1`, for which the inhibition was 12.2% (inactive). In the case of `Cc1ccc(N=C2NC(=O)/C(=C/C=C/c3ccco3)S2)cc1C`, the inhibition is 76% (active). Same read-out and setting: the value for `COCCSc1nnc(NC(=O)c2ccc3c(c2)OCO3)s1` was 3.7% (inactive); that for `CC(C)(C)c1cc(N)on1` was -7.8% (inactive).

As for `O=C(O)C=C1CCN(c2ncc(C(F)(F)F)cc2Cl)CC1`, the inhibition was 13.7% (inactive). With `O=C(/C=C/c1ccco1)NCC1COc2ccccc2O1` (stereo not drawn), the inhibition was 11% (inactive). As to `CC(C)CCN1C(Nc2ccccc2)=NC[C@@H]1C`, the inhibition is 2.7% (inactive). In the case of `CCn1cc(C(=O)O)c(=O)c2cc(F)c(N/N=C/c3ccccc3[N+](=O)[O-])cc21`, the inhibition was 58.8% (active). On the same count and under the same terms, the figure for `CC(C)CNC(=O)CSc1nc(-c2cccs2)cc(C(F)(F)F)n1` is 16.7% (inactive); for `Cc1ccc(N=C2CSC(=O)N2)cc1` it is -2.7% (inactive); for `COC(=O)C1=C(C)N(CCCC(=O)O)C(=O)NC1c1ccc(-c2ccccc2)cc1` (stereo not drawn) it is -4.2% (inactive). For `Cc1nonc1C1CCCN1Cc1cn[nH]c1-c1ccc2c(c1)OCO2` (stereo not drawn), the inhibition was 6.8% (inactive). With `O=C(N/N=C/c1cccc([N+](=O)[O-])c1)c1cc(-c2ccc3c(c2)OCO3)n[nH]1`, the inhibition is 3.3% (inactive). `Cc1cc(=O)cc(C)n1-c1ccc(Cl)cc1`: the inhibition was 7.3% (inactive).
